{"source": "PubChem BioAssay (NCI)", "note": "Compounds without any hit were thinned out: in the full panel of roughly 83,000, 20% have a hit.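 Results are percent growth after 48 hours of single-concentration exposure. 100 means growth as in untreated cells, lower positive values show inhibition; negative values down to -100 show cell death.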 A number with no mark means an inactive call. Active and inactive are the calls of the source. How the source made its calls: active means growth percent below 10; inactive means the rest."}
{"tested_on": "SR leukemia", "assay": "NCI-60 one-dose screen, 48 h (100 = growth as untreated, 0 = no growth, -100 = all killed)", "details": "10 µM unless noted"}
{"smiles": "CC(=O)OCC1OC([S-])C(OC(C)=O)C(OC(C)=O)C1OC(C)=O.[Au+].c1ccc(CN2[CH-]N(Cc3ccccc3)C(c3ccccc3)=C2c2ccccc2)cc1", "growth": "-8.38% [4.75 µM] (active)"}
{"smiles": "CC(=O)OCC1O[C@@H]([S-])C(OC(C)=O)[C@H](OC(C)=O)[C@@H]1OC(C)=O.[Au+].c1ccc(CN2[CH-]N(Cc3ccccc3)C(c3ccccc3)=C2c2ccccc2)cc1", "growth": "-29.1% (active)"}
{"smiles": "N#C[S-].[Au+].c1ccc(CN2[CH-]N(Cc3ccccc3)C(c3ccccc3)=C2c2ccccc2)cc1", "growth": "-8.44% (active)"}
{"tested_on": "OVCAR-4 ovarian", "assay": "NCI-60 one-dose screen, 48 h (100 = growth as untreated, 0 = no growth, -100 = all killed)", "details": "10 µM unless noted", "units": {"growth": "%"}}
{"smiles": "NC(=O)c1c(Br)c(Br)c(Br)c(Br)c1C(=O)O", "note": "(tested in a mixture with another compound)", "growth": 94.3}
{"smiles": "C1CCC([PH+](C2CCCCC2)C2CCCCC2[PH+](C2CCCCC2)C2CCCCC2)CC1.[Au].[CH-]1CCCCC1CC1CCCC[N-]1", "note": "(stereo unspecified)", "growth": 37.5}
{"smiles": "C1CCC([PH+](C2CCCCC2)C2CCCCC2[PH+](C2CCCCC2)C2CCCCC2)CC1.O=C(C1[CH-]CCCC1)C1CCCC[N-]1.[Au]", "note": "(stereo unspecified)", "growth": 18.2}
